FAS-TE inh – FAS thioesterase (human) inhibition; 360,000 compounds, 0.67% hits; P49327; inhibition, % at 15 µM; recombinant FAS-TE, OMFH fluorogenic substrate, fluorescence endpoint; AID 602261;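 active = compounds whose normalised, plate-corrected inhibition of enzyme fluorescence in the single-dose primary screen is 50% or more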;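 note: 0% = DMSO with enzyme and 100% = substrate without enzyme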
ADAM10 inh – inhibits human ADAM10 | O14672 | recombinant ADAM10, EDANS/DABCYL FRET peptide cleavage, 3 h | inhibition, % at 7 µM | 370,000 compounds, 0.62% hits;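 active = inhibition above a per-campaign cutoff equal to the mean of compounds falling between control-based bounds plus 3 SD, cut at about 20% in these data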;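 note: 0% = DMSO wells while the 100% control is not disclosed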
ADAM17 inh – inhibitors of human ADAM17; P78536; recombinant ADAM17, EDANS/DABCYL FRET peptide cleavage; inhibition, % at 6.95 µM; 370,000 compounds, 0.83% hits; AID 720648;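 active = inhibition above the mean of compounds lying between control limits plus 3 SD, set per campaign, cut at about 8.5% in these data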;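 note: 0% = DMSO-only wells as the low control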
Target sequence (P78536 215-824 limits assumed): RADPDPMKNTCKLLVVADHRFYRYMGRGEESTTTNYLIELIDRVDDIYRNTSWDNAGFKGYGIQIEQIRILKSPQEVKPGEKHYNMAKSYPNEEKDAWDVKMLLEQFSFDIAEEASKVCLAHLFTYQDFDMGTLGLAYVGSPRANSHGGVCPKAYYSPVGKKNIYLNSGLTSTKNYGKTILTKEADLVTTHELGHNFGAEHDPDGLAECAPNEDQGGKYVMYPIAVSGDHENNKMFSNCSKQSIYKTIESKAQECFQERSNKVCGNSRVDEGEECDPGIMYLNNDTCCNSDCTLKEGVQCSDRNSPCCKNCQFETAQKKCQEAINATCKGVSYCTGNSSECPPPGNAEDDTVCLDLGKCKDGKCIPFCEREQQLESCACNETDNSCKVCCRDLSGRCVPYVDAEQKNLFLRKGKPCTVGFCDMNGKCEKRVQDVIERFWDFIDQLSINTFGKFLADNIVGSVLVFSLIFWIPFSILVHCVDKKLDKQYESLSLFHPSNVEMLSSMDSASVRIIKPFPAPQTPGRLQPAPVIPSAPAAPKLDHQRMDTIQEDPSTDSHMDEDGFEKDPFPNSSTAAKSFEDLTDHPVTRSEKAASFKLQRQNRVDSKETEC
aDG glyco up – alpha-DG glycosylation activation | Pro5-aDG cells, alpha-DG glycosylation AlphaScreen (IIH6); 0% Pro5, 100% B10-LARGE cell signal | activation, % at 10 µM | 360,000 compounds, 0.22% hits;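 active = activation of at least 8% versus controls, or a plate z-score of at least 8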;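 note: Pro5 are CHO cells carrying HIG-tagged alpha-DG that lacks glycosylation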
GRIN3A LBD mod – modulates the human NR3A ligand-binding domain. NR3A LBD differential scanning fluorimetry, Tm shift; 0% = protein alone, 100% = glycine-bound protein. 340,000 compounds, 2.5% hits. Tm shift relative to glycine control, % at 25 µM;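 active = melting temperature shift of at least 10% of the positive control shift, at one fixed dose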
ADAM10 counter – ADAM10 inhibition, counter-screen for ADAM17 exosite hits | inhibition, % at 6.95 µM | shares compounds with ADAM17 inh | recombinant ADAM10, EDANS/DABCYL FRET peptide cleavage, 3 h | 2,900 compounds, 47% hits;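 active = mean inhibition over the triplicate runs exceeds the activity threshold set in the earlier primary screen, cut at about 20% in these data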;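 note: 0% = DMSO wells and 100% = marimastat wells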
ADAM17 confirm – confirmation of inhibitors of human ADAM17. shares compounds with ADAM17 inh. recombinant ADAM17, EDANS/DABCYL QFRET peptide cleavage. inhibition, % at 6.95 µM. 2,900 compounds, 65% hits. AID 743257;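 active = mean inhibition across replicates above the hit cutoff set in the primary screen, cut at about 8.5% in these data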;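 note: 0% = DMSO wells and 100% = marimastat wells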
* marks the source's active call; other numbers are inactive results; i = inactive; / = no result shown. Most compounds without a hit are left out; they make up all but 4% or so of the library.

SMILES	FAS-TE inh	ADAM10 inh	ADAM17 inh	aDG glyco up	GRIN3A LBD mod	ADAM10 counter	ADAM17 confirm
Cc1ccc(C(=O)Nc2nn(C)c3cccc(F)c23)cc1	-5	-5	3	0	5	/	/
COc1cc(/C=C(\C(=O)O)c2ccc(S(=O)(=O)N3CCCC3)s2)cc(OC)c1	-3	-31	-3	0	2	/	/
O=C(C[n+]1ccccc1)Nc1nc2ccccc2s1	-11	15	9.4*	0	-10	9	15*
COc1ccc(C2c3ccc4ccccc4c3Oc3ncn(CCN4CCOCC4)c(=N)c32)cc1OC (stereo not given)	6	11	8.6*	0	1	12	9.2*
O=C1c2ccccc2NC(c2ccccc2)N1/N=C/c1ccccc1 (stereo not given)	15	-187	-72	0	-5	/	/
O=C(c1ccccc1Cl)N1N=C(c2cccs2)CC1c1cccc(O)c1 (stereo not given)	3	11	9.0*	0	2	3	3
O=C(CCCCl)N1CCc2[nH]c3ccccc3c2C1	-8	-14	-6	0	1	/	/
Cc1nc(N2CCN(C)CC2)c2c(C)c(C(=O)Nc3ccc(C)c(F)c3)sc2n1	3	13	8.8*	1	-2	7	8.8*
C=CCC[C@@H](Cc1ccc(F)cc1)C(=O)OC[C@H](C)NC(=O)[C@H](CC=C)CC(=O)N(CCO)Cc1ccccc1	23	4	-1	0	-1	/	/
COc1ccc(C(=O)Nc2ccc(S(=O)(=O)N3CCc4ccccc43)cc2)cc1	25	19	9.2*	1	5	21*	15*
O=c1oc2ccc(NS(=O)(=O)c3cccc4cccnc34)cc2s1	18	4	12*	0	-3	6	7
COc1ccc([C@H]2CC(=O)C=C(c3ccc(F)cc3OCc3ccccc3)C2)cc1OC	28	18	9.8*	0	12*	11	6
O=C(NC1CCCCCCC1)c1c(O)c2ccccc2[nH]c1=O	-7	3	9.4*	0	0	-6	1
Cc1ccc2c(c1)C(=O)N1[C@H]3c4cc(Cl)ccc4OC[C@@H]3[C@H](c3ccccc3)[C@]1(C)C(=O)N2	45	5	-2	0	-4	/	/
O=C(Cn1nnc(-c2ccccc2)n1)NNC(=O)c1ccc(Br)cc1	-1	17	2	0	-3	/	/
O=C(/C=C/c1ccc(O)c([N+](=O)[O-])c1)c1ccc2ccccc2c1	-2	12	-1	0	-1	/	/
Cc1nc(C(C)N(C)Cc2nc(Cc3ccccc3F)no2)c(C)s1 (stereo not given)	-4	8	2	0	0	/	/
COC(=O)c1cccc(N2C(=O)C[C@](Sc3ccc(OC)cc3)(C(=O)N3CCOCC3)[C@H]2c2ccc(OC)cc2)c1	/	18	14*	/	/	17	9
COc1ccccc1C(=O)NCC(=O)NC(C)CCc1ccccc1 (stereo not given)	-3	-7	9.2*	0	0	3	5
OCCOCCn1c(C2CCCN2c2nc(-c3ccc(F)cc3)cs2)nc2cc(C(F)(F)F)ccc21 (stereo not given)	18	12	9.9*	0	-8	7	7
CN(C(=O)COC(=O)CCc1nc2ccccc2c(=O)[nH]1)C1CCS(=O)(=O)C1 (stereo not given)	-4	8	3	0	1	/	/
Cc1occc1C(=O)NNC(=O)COc1ccc(Br)cc1Br	-6	12	8.8*	0	-2	-5	2
Cc1ccc(N(C)S(=O)(=O)c2cccc(C(=O)N3CCN(Cc4ccccc4)CC3)c2)cc1	11	16	9.3*	0	2	12	6
COc1ccc(CCNC(=O)c2cc(-c3ccco3)nc3ccccc23)cc1	/	16	9.5*	/	-2	i	-271
CCN1C(=O)C(CC(=O)Nc2ccc(OC)cc2)N(Cc2ccc(OC)c(OC)c2)C1=S (stereo not given)	-1	0	6	0	5	/	/
SMILES	FAS-TE inh	ADAM10 inh	ADAM17 inh	aDG glyco up	GRIN3A LBD mod	ADAM10 counter	ADAM17 confirm
COc1ccc(C2c3ccc4ccccc4c3Oc3ncn(CCN4CCOCC4)c(=N)c32)cc1 (stereo not given)	5	18	9.2*	1	-3	12	8
Cc1cc(C2(c3ccc(O)c(C)c3)OC(=O)c3ccccc32)ccc1O	5	9	11*	0	-7	18	11*
CCOC(=O)c1ccc(NC(=O)c2nc[nH]c2C(=O)N[C@H](C)c2ccccc2)cc1	16	-2	0	0	0	/	/
COc1cc(NC(=O)C2CCCN(S(=O)(=O)c3ccc(Cl)s3)C2)cc(OC)c1 (stereo not given)	/	5	10*	/	/	35*	19*
CN1CCN(CC(=O)Nc2ccccc2[N+](=O)[O-])CC1	-7	0	0	0	3	/	/
CC12CCC(C(=O)NC(c3ccccc3)c3ccccc3)(OC1=O)C2(C)C (stereo not given)	10	12	9.1*	0	0	-5	-1
CN(C)/C=N/c1sc2c(c1C#N)CC(C)(C)NC2(C)C	-8	4	5	0	1	/	/
S=C(NCCc1ccc(Cl)cc1)Nc1ccc(Cl)cc1Cl	42	29*	16*	0	18*	34*	19*
CSc1ccc(C(O)c2ncc(-c3cccc(OCc4ccccc4)c3)[nH]2)cc1 (stereo not given)	13	19	9.3*	0	/	23*	11*
C=CCOC(=O)C(C(=O)Cc1ccccc1)c1ccccc1 (stereo not given)	16	-15	1	0	2	/	/
COc1ccc(C)cc1S(=O)(=O)N(CC(=O)Nc1ccc2c(c1)OCCO2)Cc1ccccc1	20	/	/	0	-9	/	/
COc1cccc(NC(=O)CSc2nncn2N)c1	-10	11	9.7*	0	3	9	9
CC(=O)Nc1ccc(OCC(=O)c2ccc(C)cc2C)cc1	-6	8	9.6*	0	-1	9	4
COc1ccccc1N1CCN(c2nc(C)cc(C)c2C#N)CC1	16	-1	4	0	-3	/	/

Compound activity (PubChem)
